Source: PubChem
Vaccinia mCherry = inhibitors of vaccinia virus infection (mCherry reporter signal). Vaccinia virus mCherry reporter infection, fluorescence. Potency, µM (series often up to 36.5 µM), inactives show top-dose activity change, negative = inhibition, usual class: inhibitors. 0.63% of 310,000 active; calls by dose curve; tested in A549 cells; further: potency means the concentration at half of the fitted maximal effect; nearly all actives have a fitted effect of over 35% in size
FMDV inh = antivirals against foot and mouth disease virus; FMDV antiviral cell-based qHTS; 1.2% of 410,000 active; AID 1159524; Potency, µM (highest dose often 57.9 µM), for inactives: at the highest dose activity change, negative = inhibition, usual class: inhibitors; calls by dose curve; tested in HEK293T cells; further: read-out not given here; potency means the concentration at half of the fitted maximal effect; nearly all actives have a fitted effect of over 45% in size
HCMV inh = human cytomegalovirus inhibition | HFF cells, HCMV-luciferase reporter, 72 h; active compounds read low | activity change, negative = inhibition, % at 57.5 µM | AID 1259415 | 4.5% of 410,000 active; in the data active means activity change below about -60%; inconclusive means no clear call, values can overlap the other calls; inactive means above about -39%
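Cell-based, HFFs, 1000 cells/well, 16 h 37C; cpds in DMSO + HCMV-luc, MOI 1 PFU/cell; 72 h 37C; OneGlo luminescence after 5 min RT; norm. to buffer vs Salinomycin 10uM.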
HCV inh = blocks hepatitis C virus | Huh7.5.1 HCVcc-Cre infection, luciferase reporter, 44 h | Potency, µM (highest dose often 41.8 µM), for the others: at the top dose activity change, negative = inhibition, actives largely listed as inhibitors | 3.4% of 340,000 active; active means well fitted inhibition curve with a large enough effect; inconclusive means small, poorly fitted or top-dose-only effect, or another doubt; inactive means no such curve, though single readings can be large or run the other way; further: potency means the concentration at half of the fitted maximal effect
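1,000 cells/well; 4 h culture; + compound; + HCVcc-Cre (~0.5 moi); 44 h; luciferase substrate, RT 15 min; read 15 sec.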
Vaccinia Venus = inhibitors of vaccinia virus (Venus reporter); AID 720580; Vaccinia virus Venus reporter expression, fluorescence; 0.46% of 330,000 active; Potency, µM (doses to about 36.5 µM), inactives show at the highest dose activity change, negative = inhibition, usual class: inhibitors; calls by dose curve; tested in A549 cells; further: potency means the concentration at half of the fitted maximal effect; nearly all actives have a fitted effect of over 30% in size
The depositor's hits bear a star; i = inactive; ? = inconclusive; . = no result shown; [ ] = another dose, or the depositor's remark. Shown are actives, neighbours in structure and some others; about 7.3% of the full set was active somewhere. On the % scale 0 is the no-effect control and ±100 the full control effect.

SMILES | Vaccinia mCherry | FMDV inh | HCMV inh | HCV inh | Vaccinia Venus
CCN(Cc1ccccc1)S(=O)(=O)c1ccc(C(=O)N(CCCN(C)C)c2nc3c(C)c(C)ccc3s2)cc1 | 11µM* | -14% | -16 | 13µM* | ?
CCc1nc(C)cn1S(=O)(=O)c1cc(C)c(OC)c(C)c1C | -21% | -28% | -76* | 2.8µM* | ?
Cc1ccc(O)c(-c2cc(-c3ccccc3C)[nH]n2)c1 | ? | 27% | 54 | 11µM* | ?
Cn1c(=O)c2sccc2n2c(CCC(=O)Nc3ccc(F)cc3)nnc12 | -12% | -19% | -4 | . | -19%
O=C(CSC1=NCCN1)Nc1cccc([N+](=O)[O-])c1 | -21% | 18µM* | 13 | -10% | -17%
Cc1oc(=O)c(NC(=O)c2cccc(Cl)c2)cc1C(=O)c1ccccc1 | . | -21% | -84* | ? | .
O=S(=O)(c1ccc(-c2nnc(SCc3nnc(-c4ccccc4)o3)o2)cc1)N1CCCC1 | . | -7% | -5 | ? | .
O=C(NCC(=O)N(c1ccc(F)cc1)C(C(=O)NC1CCCCC1)c1cccnc1)c1ccco1 (configuration not stated) | 1% | 12% | 0 | 18% | 3%
CCCn1c(SCC(=O)NC2CCCCC2)nnc1-c1cccnc1 | -1% | 6% | -65* | 9% | -16%
COc1cc(OC)cc(-c2nnc(NC(=O)c3ccc4c(c3)OCCO4)o2)c1 | . | -16% | -61* | 2% | .
COc1ccc(NC(=O)c2ccc(Cl)nc2)cc1S(=O)(=O)N1CCOCC1 | . | -19% | 119 | ? | .
COc1cccc(NC(=O)CSc2nccn2C2CCCC2)c1 | -10% | 48% | -19 | . | -12%
CCCC(=O)NC1CC(=O)N(c2ccc3c(c2)OCCO3)C1 (configuration not stated) | -18% | 0% | -4 | . | -10%
COc1ccc(NC(=O)C2Cc3c(-c4ccccc4Oc4ccccc4)ccnc3O2)cc1OC (configuration not stated) | -13% | 25µM* | -76* | . | -26%
Cc1ccc(C)c(Cn2nnc(C(=O)NCc3ccccc3)c2N)c1 | -13% | -15% | -14 | . | -4%
O=C(NCC(c1ccccc1)c1ccccc1)c1nn(-c2ccccc2F)nc1CO | -22% | 10µM* | -35 | . | -21%
COc1ccccc1NC(=O)c1oc2ccccc2c1NC(=O)COc1cccc(C)c1 | ? | ? | 14 | . | ?
Cc1ccccc1NC(=O)CSc1cn(CC(=O)N2CCCCCC2)c2ccccc12 | -11% | -5% | 26 | . | -6%
COC(=O)c1cc2c([nH]c1=O)CC(c1ccccc1)CC2=O (configuration not stated) | -26% | . | . | . | -9%
Cc1cc2c(NCc3ccccc3)ncnc2s1 | -12% | ? | -76* | 7.9µM* | -17%
COc1ccc(OC)c(-c2csc(N(CC3CCCO3)C(=O)C3CCCCC3)n2)c1 (configuration not stated) | . | 3% | -72* | ? | .
COc1ccc(OC)c(-c2csc(N(Cc3ccco3)C(=O)c3cccs3)n2)c1 | . | -22% | -8 | 13µM* | .
Cc1c([N+](=O)[O-])cc(C(=O)N2CCOCC2)cc1[N+](=O)[O-] | -4% | -15% | 0 | 3% | -7%
NC(=O)CC(NC(=O)Cc1ccc(Br)cc1)c1ccc(NCc2ccc(F)c(F)c2)c([N+](=O)[O-])c1 (configuration not stated) | 18µM* | -24% | ? | ? | ?
CC(C)C(=O)N1CCN(c2ccc(NC(=O)c3cccs3)cc2Cl)CC1 | . | ? | -85* | 10µM* | .
SMILES | Vaccinia mCherry | FMDV inh | HCMV inh | HCV inh | Vaccinia Venus
O=C(NC(=O)c1ccccc1)C1=C(N2CCCC2)COC1=O | i | 18% | 15 | -1% | -15%
CCCCN(C)c1nc2c(S(=O)(=O)c3ccc(CC)cc3)nnn2c2ccc(Cl)cc12 | i | -7% | 4 | . | -11%
CN(CC(O)Cn1c2ccccc2c2ccccc21)S(C)(=O)=O (configuration not stated) | . | -17% | -14 | 12% | .
Cc1cc(S(=O)(=O)NCc2ccncc2)c(C)cc1Br | -8% | -3% | -87* | . | -24%
O=C(Nc1nccs1)c1ccc(COc2ccccc2Br)o1 | -30% | . | 37 | 11µM* | ?
O=S(=O)(Nc1ccc(F)cc1F)c1ccc(-n2cccn2)cc1 | 1% | 28% | -7 | . | 5%
CC(=O)Nc1ccc(S(=O)(=O)N2CCC(C(=O)c3ccc(F)cc3)CC2)cc1 | 3% | -15% | 1 | ? | -14%
O=C(NCCO)c1cn(C2CCCN(Cc3cccc(C(F)(F)F)c3)C2)nn1 (configuration not stated) | -2% | -14% | . | . | 14%
Cc1nn(C)c(C)c1CN(C)S(=O)(=O)c1ccc2ccccc2c1 | ? | -1% | -82* | ? | ?
c1ccc(C2=Nn3c(nnc3-c3cccnc3)SC2)cc1 | . | -6% | -22 | 6% | .
CC(C)(c1ccccc1)c1ccc(OCCCN2CCNCC2)cc1 | -18% | 0% | -88* | 8.9µM* | 0%
CCc1cccc(C)c1NC(=O)Cn1ccn(-c2cccc(OC)c2)c(=O)c1=O | -6% | -13% | 28 | . | -3%
CCN(c1ccccc1)S(=O)(=O)c1ccc(Cl)c(C(=O)NC2CCN(Cc3ccccc3)CC2)c1 | ? | ? | -70* | ? | ?
Cc1c(C(=O)N2CCC(C)CC2)oc2ccc3c(c12)C(O)CC1(CCCCC1)O3 (configuration not stated) | -4%[7.34 µM] | 5% | -70* | ? | -26%[7.34 µM]
COc1ccc(CCNC(=O)c2ccc(CNc3nc(=S)[nH]c4ccccc34)cc2)cc1OC | -24% | -29% | -18 | 10µM* | -26%
COc1ccc(NC(=O)[C@@H]2O[C@H](CO)[C@H](O)[C@H](O)[C@H]2O)cc1F | i | -12% | -6 | . | -13%
CCOC(=O)C1(CCc2ccccc2)CCN(Cc2c(O)cccc2OC)CC1 | -29% | 32µM* | -18 | ? | -22%
CCCn1c(NC(=O)c2ccc(Cl)c(S(=O)(=O)N3CCCC3)c2)nc2ccccc21 | 11µM* | ? | -63* | 2.5µM* | 25µM*
Cc1ccc(S(=O)(=O)N2CCN(Cc3ccccc3)CC2)cc1 | . | -27% | -60* | -17% | .
O=C(Nc1cc(C(=O)NC2CCOCC2)c2c(c1)ncn2C1CCCC1)c1ccccc1 | -15% | -7% | . | . | -9%
Cc1cccc(NC(=S)N(CCCN2CCOCC2)Cc2cn(C)c3ccccc23)c1 | -9% | -8% | -89* | -25% | -13%
C[C@H](CO)N1C[C@H](C)[C@@H](CN(C)C(=O)c2ccncc2)OCc2cn(nn2)CCCC1=O | . | . | 22 | . | .
COC(=O)c1sc(N2C(=O)C(=O)/C(=C(/O)c3ccc(C)cc3)C2c2ccco2)nc1C (configuration not stated) | i | 0% | . | -3% | 0%
CCc1ccc(NCc2cc3cc4c(cc3n(CC(=O)Nc3ccccc3Cl)c2=O)OCO4)cc1 | 1% | 6% | 9 | . | 6%
CCOc1ccc(C(=O)NCC(c2ccc3c(c2)OCO3)N2CCN(C)CC2)cc1 (configuration not stated) | 2% | -11% | 0 | . | 3%
COc1ccc(CNS(=O)(=O)c2ccc3c(c2)CCN3C(=O)C2CC2)cc1 | i | -30% | -62* | 4% | -10%
